The nature of assay [1]: compounds binding Alexa647 anti-His antibody – biochemical, small-molecule microarray, 635 nm fluorescence, artefact control for SMM control protein annotation, primary screen (AID 1128).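 Note: score merges feature fluorescence with signal-to-noise for each printed compound spot.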 The settings on record: higher = more signal.
In assay [2] the test system is Human papillomavirus type 1a E7 protein (residues 1-88). In words: HPV1a E7 small-molecule binders, primary screen, biochemical, small-molecule microarray, residues 1-88, 635 nm (AID 1129). Particulars: small-molecule microarray binding, fluorescence 635 nm; higher = more signal.
The target in assay [3] is Focal adhesion kinase 1 (Homo sapiens) (UniProt Q05397). In words: PTK2 protein binding on printed compound slides – biochemical, small-molecule microarray, 635/667 nm fluorescence, BSA, DTT, primary screen (AID 1130).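 Note: composite of spot emission at 667 nm and signal to noise over triplicate slides.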 The settings on record: 635 nm fluorescence, higher = more signal.
In assay [4] the test system is Fibrinogen (Alexa647-labelled). Kind of assay: Alexa647-fibrinogen binding to printed small molecules – biochemical, small-molecule microarray, 635/667 nm fluorescence, artefact control for SMM control-protein annotation, profiling panel (AID 1131).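 Note: z-score merges 667 nm fluorescence with per-spot signal-to-noise over triplicate slides.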 Particulars: fibrinogen-A647 binding fluorescence, higher = more signal.
Assay [5] addresses Follistatin (Homo sapiens) (UniProt P19883). In words: FST protein binding to printed compounds – biochemical, small-molecule microarray, 635/667 nm fluorescence, primary screen (AID 1132). Particulars: 635 nm fluorescence, higher = more signal.
The target in assay [6] is Fibroblast growth factor 2 (Homo sapiens) (UniProt P09038). In words: basic fibroblast growth factor binding to printed compounds – biochemical, small-molecule microarray, 635/667 nm fluorescence, primary screen (AID 1133). Particulars: FGF2, fluorescence 635/667, higher = more signal.
The nature of assay [7]: JC-1 mitochondrial potential readout, lung cancer cells – cell-based, A549, JC-1 fluorescence, basal, 24 h, 100 nL, profiling panel (AID 1138).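 Note: A549 lung adenocarcinoma cells under basal conditions with no added stimulus; test concentration not given here.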 Particulars: higher = more signal.
The subject of a further assay is Lefty1. Kind of assay: Lefty1 protein binding to printed compounds – biochemical, small-molecule microarray, 635/667 nm fluorescence, primary screen (AID 1139). Particulars: fluorescence 635/667, higher = more signal.
Assay [8] concerns wheat germ agglutinin (Triticum aestivum), Alexa647-labelled. Kind of assay: Alexa647-WGA lectin binding to printed small molecules – biochemical, small-molecule microarray, 635/667 nm fluorescence, artefact control for SMM control-protein annotation, profiling panel (AID 1140).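 Note: score merges 667 nm feature emission with signal to noise over triplicate slides.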 The settings on record: WGA-A647 binding, 635 nm fluorescence, higher = more signal.
In assay [9] the target is Luciferin 4-monooxygenase (Photinus pyralis) (UniProt P08659). In words: inhibition of purified Photinus pyralis luciferase – biochemical, luminescence, purified enzyme, 2006 set, primary screen (AID 1141).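 Note: cell-free assay with purified firefly luciferase at 100 ng per well in PBS; test concentration not given here.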 Particulars: purified firefly luciferase, SteadyGlo luminescence, 30 min; higher = more signal, called active from +8 up or from −8 down.
Assay [10] deals with Wnt5a (protein binding on small-molecule microarray). In words: small molecules binding Wnt5a protein – biophysical, small-molecule microarray, 635/667 nm fluorescence, primary screen (AID 1142).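 Note: fluorescence read at 667 nm with signal to noise per printed feature.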 The settings on record: 635 nm fluorescence, higher = more signal.
A short description of assay [11]: ATP-based viability of Huh7 replicon cells – cell-based, CellTiter-Glo luminescence, basal, 48 h, cytotoxicity control for HCV replication inhibitor project, primary screen (AID 1143).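 Note: Huh7 hepatoma cells carrying a hepatitis C replication reporter with no stimulus; test concentration not given here.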 Particulars: higher = more signal, called active from +8 up or from −8 down.
The nature of assay [12]: Pseudomonas biofilm growth suppression – PAO1 strain, BacTiter-Glo luminescence, LB-PBS, primary screen (AID 1144). The settings on record: P. aeruginosa PAO1 biofilm, 12 h, higher = more signal.
Assay [13] is described as follows: basal CRE-LacZ reporter activity in PC12 – cell-based, unstimulated, primary screen (AID 1145). The settings on record: no forskolin, luminescence, 4.5 h, higher = more signal, called active from +8 up or from −8 down.
The nature of assay [14]: forskolin-driven CRE-LacZ activity in PC12 – cell-based, CRE-LacZ reporter, forskolin-stimulated, primary screen (AID 1146).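 Note: PC12 cells with 6xCRE LacZ reporter stimulated by forskolin 10 µM; beta-galactosidase reporter signal reflecting CREB driven transcription.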 The settings on record: luminescence, 4.5 h, higher = more signal, called active from +8 up or from −8 down.
Assay [15] addresses Streptavidin (Streptomyces avidinii) (UniProt P22629). Kind of assay: compounds binding control protein streptavidin – biophysical, small-molecule microarray, 635/667 nm fluorescence, artefact control for SMM compound annotation, primary screen (AID 1147).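 Note: signal reflects streptavidin binding to arrayed compounds as a control protein.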 The settings on record: higher = more signal.
The nature of assay [16]: probe aInhba binding on compound microarray – biochemical, small-molecule microarray, 635/667 nm fluorescence, primary screen (AID 1148).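 Note: score merges 667nm spot fluorescence with signal-to-noise for antibody binding to printed compounds.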 Particulars: higher = more signal.
For assay [17], the target named is Torsin-1A (Homo sapiens) (UniProt O14656). Kind of assay: TOR1A wild-type binding on microarray – cell lysate, small-molecule microarray, lysate, 635/667 nm, primary screen (AID 1149). The settings on record: COS7 hTOR1A-WT lysate, 635 nm fluorescence, higher = more signal.
Assay [18] has the same target. Kind of assay: torsin A mutant lysate binding on microarrays – cell lysate, small-molecule microarray, COS7 lysate, 635/667 nm fluorescence, primary screen (AID 1150).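 Note: score pools 667 nm emission and signal to noise measuring lysate protein binding.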 The settings on record: COS7 hTOR1A mutant lysate, 635 nm fluorescence, higher = more signal.
The subject of assay [19] is Sonic hedgehog protein (Shh). Kind of assay: Sonic hedgehog microarray binding compounds – biochemical, small-molecule microarray, 635/667 nm fluorescence, primary screen (AID 1151).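 Note: Shh protein binding to compounds spotted on small-molecule microarray slides; score combines spot fluorescence intensity with signal-to-noise across triplicate slides.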 Particulars: 635 nm fluorescence, higher = more signal.

The values that follow come from PubChem BioAssay.

Calls of active or inactive are those of the source. Unless noted, the rule behind the calls is not given here.

Torsin-1A (Homo sapiens), sequence (O14656 whole entry, looked up): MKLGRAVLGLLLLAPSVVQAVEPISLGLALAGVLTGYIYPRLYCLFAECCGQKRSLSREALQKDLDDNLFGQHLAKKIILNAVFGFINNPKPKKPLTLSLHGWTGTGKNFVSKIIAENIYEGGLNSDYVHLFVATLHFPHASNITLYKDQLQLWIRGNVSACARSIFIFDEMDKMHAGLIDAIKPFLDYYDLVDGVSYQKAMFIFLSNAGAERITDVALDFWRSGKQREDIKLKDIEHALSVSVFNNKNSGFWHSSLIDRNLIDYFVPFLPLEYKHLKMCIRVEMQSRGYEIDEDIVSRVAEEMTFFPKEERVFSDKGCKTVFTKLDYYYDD
Fibroblast growth factor 2 (Homo sapiens), sequence (P09038 whole entry, looked up): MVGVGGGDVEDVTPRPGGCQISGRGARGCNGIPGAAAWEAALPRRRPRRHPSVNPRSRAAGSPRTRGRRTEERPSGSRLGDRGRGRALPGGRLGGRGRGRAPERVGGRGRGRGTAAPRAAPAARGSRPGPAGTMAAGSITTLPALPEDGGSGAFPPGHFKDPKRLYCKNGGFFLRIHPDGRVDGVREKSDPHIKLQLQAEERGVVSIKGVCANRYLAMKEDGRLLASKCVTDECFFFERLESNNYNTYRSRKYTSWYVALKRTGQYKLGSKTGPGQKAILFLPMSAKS
Follistatin (Homo sapiens), sequence (P19883 whole entry, looked up): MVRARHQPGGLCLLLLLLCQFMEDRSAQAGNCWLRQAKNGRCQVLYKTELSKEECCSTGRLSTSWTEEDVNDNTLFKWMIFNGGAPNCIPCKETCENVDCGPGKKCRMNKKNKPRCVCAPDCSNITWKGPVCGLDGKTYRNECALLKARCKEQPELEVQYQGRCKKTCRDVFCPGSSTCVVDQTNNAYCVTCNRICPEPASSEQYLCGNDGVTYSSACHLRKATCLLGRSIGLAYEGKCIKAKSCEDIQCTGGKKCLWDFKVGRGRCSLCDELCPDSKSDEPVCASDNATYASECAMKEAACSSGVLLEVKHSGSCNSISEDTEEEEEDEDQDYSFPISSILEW
Streptavidin (Streptomyces avidinii), sequence (P22629 whole entry, looked up): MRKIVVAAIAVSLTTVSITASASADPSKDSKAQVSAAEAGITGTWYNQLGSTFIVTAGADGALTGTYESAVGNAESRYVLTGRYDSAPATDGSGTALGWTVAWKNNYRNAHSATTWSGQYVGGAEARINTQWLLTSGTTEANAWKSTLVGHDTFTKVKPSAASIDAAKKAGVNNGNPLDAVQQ
Luciferin 4-monooxygenase (Photinus pyralis), sequence (P08659 whole entry, looked up): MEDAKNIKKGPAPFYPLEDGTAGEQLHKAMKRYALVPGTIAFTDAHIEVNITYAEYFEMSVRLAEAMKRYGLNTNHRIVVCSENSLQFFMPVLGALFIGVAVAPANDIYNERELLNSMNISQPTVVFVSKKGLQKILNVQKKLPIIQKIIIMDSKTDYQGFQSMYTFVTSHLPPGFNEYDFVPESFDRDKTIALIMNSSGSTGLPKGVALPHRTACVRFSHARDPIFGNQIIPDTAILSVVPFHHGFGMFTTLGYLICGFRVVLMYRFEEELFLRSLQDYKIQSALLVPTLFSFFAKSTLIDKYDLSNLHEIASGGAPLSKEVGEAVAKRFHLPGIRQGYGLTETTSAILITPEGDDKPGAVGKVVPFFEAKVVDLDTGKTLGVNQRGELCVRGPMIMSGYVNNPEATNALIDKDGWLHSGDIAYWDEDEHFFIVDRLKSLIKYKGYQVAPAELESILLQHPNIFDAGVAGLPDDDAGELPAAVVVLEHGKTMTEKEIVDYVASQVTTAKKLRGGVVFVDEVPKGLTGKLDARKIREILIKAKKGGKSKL
Focal adhesion kinase 1 (Homo sapiens), sequence (Q05397 whole entry, looked up): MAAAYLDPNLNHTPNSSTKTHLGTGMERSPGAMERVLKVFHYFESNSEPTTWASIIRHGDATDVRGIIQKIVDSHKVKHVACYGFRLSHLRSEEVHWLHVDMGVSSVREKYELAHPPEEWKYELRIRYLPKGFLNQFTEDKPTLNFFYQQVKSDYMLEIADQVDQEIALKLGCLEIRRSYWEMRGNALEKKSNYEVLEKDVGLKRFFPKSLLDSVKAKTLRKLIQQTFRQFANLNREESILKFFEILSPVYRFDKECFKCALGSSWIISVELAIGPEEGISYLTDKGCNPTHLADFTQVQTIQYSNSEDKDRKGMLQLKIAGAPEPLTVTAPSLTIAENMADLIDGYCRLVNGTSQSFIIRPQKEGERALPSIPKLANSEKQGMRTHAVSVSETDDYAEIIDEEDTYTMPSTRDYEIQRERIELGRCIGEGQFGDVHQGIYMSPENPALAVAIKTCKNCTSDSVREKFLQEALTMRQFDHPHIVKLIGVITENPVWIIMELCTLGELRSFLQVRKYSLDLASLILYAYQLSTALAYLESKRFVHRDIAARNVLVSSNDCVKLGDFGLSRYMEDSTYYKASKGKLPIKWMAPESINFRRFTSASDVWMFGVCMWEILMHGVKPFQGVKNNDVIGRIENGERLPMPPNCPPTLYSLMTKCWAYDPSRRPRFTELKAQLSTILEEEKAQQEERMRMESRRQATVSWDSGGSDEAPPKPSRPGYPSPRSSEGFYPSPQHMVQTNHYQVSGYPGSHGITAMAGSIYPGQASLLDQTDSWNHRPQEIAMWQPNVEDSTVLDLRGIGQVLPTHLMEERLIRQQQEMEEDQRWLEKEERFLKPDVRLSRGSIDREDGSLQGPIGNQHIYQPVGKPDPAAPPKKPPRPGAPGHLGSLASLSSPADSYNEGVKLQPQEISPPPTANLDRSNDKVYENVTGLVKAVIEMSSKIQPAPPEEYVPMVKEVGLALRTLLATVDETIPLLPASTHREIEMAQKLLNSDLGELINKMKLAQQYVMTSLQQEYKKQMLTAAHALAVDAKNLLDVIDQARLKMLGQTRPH

In the case of `COc1ccc(CCNC(=O)[C@@H]2c3ccccc3C(=O)N(C(C)C)[C@H]2c2ccc(CO)cc2)cc1`, the composite z-score in assay [1] was -1.32; in assay [2], -0.878; in assay [3], -0.736; in [4] it was -1.3; in [5], -1.27; in assay [6] it was -0.934. Also, the composite z-score in the assay with Lefty1 is -2.21; in assay [8], -1.74; in assay [10], -0.234; in assay [15], -0.896; in [16] it was -0.253; in the assay with Torsin-1A (Homo sapiens) [17], 0.123. Moreover, the composite z-score with Torsin-1A (Homo sapiens) [18] was 0.0739; in [19] it was -0.937. For the same molecule, the z-score was 2.71 in [7]; -0.897 (inactive) in assay [9]; 0.172 (inactive) in [11]; 0.948 (inactive) in assay [12]; 0.351 (inactive) in assay [13]; -0.859 (inactive) in assay [14].
Turning to `COc1cc(Cc2cc3c(c(CCc4ccccc4)n2)[Si](C(C)C)(C(C)C)O[C@H]3c2ccccc2)cc(OC)c1OC`, the composite z-score in assay [1] was -0.133; in assay [2] it was -1.36; in [3] it was -0.114; in [4] it was 0.0047; in assay [5], 0.214; in [6], -0.392. The composite z-score was -0.261 in the assay with Lefty1; -0.192 in [8]; -0.0786 in assay [10]; 0.537 in assay [15]; 0.182 in [16]; 0.707 with Torsin-1A (Homo sapiens) [17]. Besides, the composite z-score was -0.0236 in the assay with Torsin-1A (Homo sapiens) [18] and -0.418 in assay [19]. In addition, the z-score in assay [7] was -1.64; in [9] it was -0.0946 (inactive); in assay [11] it was -4.48 (inactive); in assay [12] it was 0.626 (inactive); in [13], 0.875 (inactive); in assay [14] it was 0.992 (inactive).
For `O=C1O[C@@H](c2ccccc2)[C@@H](c2ccccc2)N2[C@@H](c3ccccc3OCCO)[C@]3(C(=O)Nc4ccc(C#CC5(O)CCCCCC5)cc43)[C@@H](C(=O)N3CCCCCCC3)[C@H]12`, the composite z-score in assay [1] was 2.72; in [2] it was 1.27; in assay [3], 4.12; in assay [4], 0.89; in [5], 1.58; in [6] it was 0.718. Besides, the composite z-score in the assay on Lefty1 came out at 1.99; in assay [8], 1.67; in assay [10], 2.35; in assay [15] it was 2.41; in assay [16] it was 2.16; with Torsin-1A (Homo sapiens) [17] it was 3.29. Moreover, the composite z-score in the assay with Torsin-1A (Homo sapiens) [18] amounted to 3.08; in assay [19] it was 2.06. Further, the z-score in assay [7] is -1.1; in [9], -0.37 (inactive); in assay [11] it was -5.6 (inactive); in [12] it was -0.349 (inactive); in [13], -0.168 (inactive); in assay [14], 0.306 (inactive).
As to `[N-]=[N+]=Nc1ccccc1C[C@]1(C(=O)N2CCCCC2)N=C(c2ccc(OCCCO)cc2)O[C@H]1c1ccccc1`, the composite z-score worked out at 2.69 in assay [1]; 1.2 in assay [2]; 0.307 in assay [3]; 0.934 in assay [4]; 1.26 in assay [5]; 1.38 in [6]. For the same molecule, the composite z-score with Lefty1 amounted to 0.225; in assay [8], 1.22; in assay [10], 0.982; in assay [15], 1.15; in assay [16], 0.696; with Torsin-1A (Homo sapiens) [17] it was 0.351. For the same molecule, the composite z-score was found to be 0.402 in the assay with Torsin-1A (Homo sapiens) [18] and 1.05 in assay [19]. Further, the z-score in assay [7] was -0.0876; in [9], -1.99 (inactive); in [11], -4.56 (inactive); in [12], 0.0619 (inactive); in assay [13], -0.506 (inactive); in [14], -0.0671 (inactive).
Take `C=C(CC1([C@@H](NP(=O)(c2ccccc2)c2ccccc2)[C@H]2C[C@@H]2CCCC)CC1)c1cccc(OC)c1`: the composite z-score in assay [1] was 1.18; in assay [2], 0.811; in assay [3] it was 0.751; in assay [4], 0.269; in assay [5] it was 0.43; in [6] it was -0.7. Moreover, the composite z-score with Lefty1 was -0.739; in [8], 0.344; in assay [10], 0.0445; in [15] it was 0.566; in assay [16] it was 0.0227; with Torsin-1A (Homo sapiens) [17], -0.547. Further, the composite z-score is -0.302 with Torsin-1A (Homo sapiens) [18] and -0.836 in [19]. For the same molecule, the z-score in assay [7] is 0.959; in [9], 2.59 (inactive); in assay [11], -1.65 (inactive); in assay [12], 0.496 (inactive); in assay [13] it was 0.0109 (inactive); in assay [14], 0.276 (inactive).
